{"source": "PubChem BioAssay AID1259249", "about": "(Broad Institute, 2017)", "note": "Several values for one entry are separate records, joined by “and”; a condition that tells them apart may be missing. Identical values can stand only once. Hit rate of the full screen: of about 86,000 compounds, about 220 (0.26%) were called active.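 Rule for the calls: active = mean growth activity at or below -80% and every replicate also at or below -80%; inconclusive = mean at or below -80% but some replicate above -80%; inactive = mean growth activity above -80%.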 For the sample, actives were picked, then their nearest neighbours and some compounds at random."}
{"experiment": "C. difficile growth inhibitors, primary screen, HTS (AID 1259249);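 note: 0% = DMSO wells and -100% = levofloxacin 16 µg/mL wells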", "details": "Clostridium difficile clinical isolate growth, OD600, 24 h; hits give low values; screened at 16 µg/mL (by protocol)"}
{"compound": "CN(C)CC(=O)N1[C@H](C(=O)NC2CCC2)[C@@H](CO)[C@@H]2Cn3c(ccc(-c4ccc(F)cc4)c3=O)[C@@H]21", "growth activity, negative = inhibition": "-0.849% (inactive)"}
{"compound": "O=C(N[C@@H]1CC[C@@H](CC(=O)N2CCc3ccccc3C2)O[C@H]1CO)C1CC1", "growth activity, negative = inhibition": "-3.47% (inactive)"}
{"compound": "COc1ccc(S(=O)(=O)NC[C@@H]2CC[C@@H]3[C@@H](CN3Cc3cc(F)ccc3F)O2)cc1", "growth activity, negative = inhibition": "-8.36% (inactive)"}
{"compound": "COCC(=O)N1CC[C@@H]2[C@@H](CO)Nc3ccc(-c4ccc(C(=O)N(C)C)cc4)cc3[C@@H]21", "growth activity, negative = inhibition": "-7.52% (inactive)"}
{"compound": "C[C@@H]1CCCCO[C@H](CN(C)C(=O)NC2CCCCC2)[C@H](C)CN([C@H](C)CO)C(=O)c2cc(NC(=O)c3ccncc3)ccc2O1", "growth activity, negative = inhibition": "-3.74% (inactive)"}
{"compound": "CN1CCCCN2[C@@H](CO)[C@@H](c3ccc(C4=CCCC4)cc3)[C@@H]2C1", "growth activity, negative = inhibition": "0.437% (inactive)"}
{"compound": "COCC(=O)N1CC(=O)N2[C@H](C1)[C@@H](c1ccc(C#Cc3cccc(OC)c3)cc1)[C@@H]2CO", "growth activity, negative = inhibition": "-20.7% (inactive)"}
{"compound": "CO[C@H]1CN(C)C(=O)c2ccc(NC(=O)c3cnccn3)cc2OC[C@H](C)N(C)C[C@@H]1C", "growth activity, negative = inhibition": "4.99% (inactive)"}
{"compound": "COc1ccc2c3c([nH]c2c1)[C@@H](CO)NCC31CN(S(=O)(=O)c2cccs2)C1", "growth activity, negative = inhibition": "-6.75% (inactive)"}
{"compound": "COc1ccc2c3c(n(C)c2c1)[C@H](CO)N(C(=O)Cc1ccccc1)CC31CCN(C)CC1", "growth activity, negative = inhibition": "-5.17% (inactive)"}
{"compound": "CCCNC(=O)N1[C@@H]2CNC[C@H]1C2c1ccc(-c2cccc(C)c2)cc1", "note": "(some centres undefined)", "growth activity, negative = inhibition": "-6.26% (inactive) and -5.23% (inactive)"}
{"compound": "COc1cc(C(=O)NC2CCN(C)CC2)ccc1Nc1ncc2c(n1)N(C1CCC(O)CC1)CCC(=O)N2C", "note": "(centres undefined)", "growth activity, negative = inhibition": "-0.491% (inactive)"}
{"compound": "O=C(O)C[C@@H]1CC[C@H](NC(=O)CCN2CCCCC2)[C@H](CO)O1", "growth activity, negative = inhibition": "-9.12% (inactive)"}
{"compound": "CCO[C@H]1OC(C(=O)N2CCCCCCC2)=C[C@@H](c2ccc(C(F)(F)F)cc2)[C@@H]1CCCO", "growth activity, negative = inhibition": "9.8% (inactive)"}
{"compound": "O=C(C[C@@H]1CC[C@H](NS(=O)(=O)c2ccc(F)cc2)[C@@H](CO)O1)NCc1ccccc1F", "growth activity, negative = inhibition": "-8.59% (inactive)"}
{"compound": "C[C@@H]1CN([C@@H](C)CO)C(=O)c2cc(-c3cccnc3)cnc2O[C@@H]1CN(C)C(=O)C1CC1", "growth activity, negative = inhibition": "4.12% (inactive)"}
{"compound": "CO[C@@H]1CN(C)C(=O)c2ccc(NC(=O)NC(C)C)cc2OC[C@@H](C)N(C)C[C@H]1C", "growth activity, negative = inhibition": "-0.836% (inactive)"}
{"compound": "O=C(C1CCOCC1)N1CC2(C1)[C@H](c1ccccc1)[C@H](CO)N2Cc1ccc(Cl)cc1", "growth activity, negative = inhibition": "-1.43% (inactive)"}
{"compound": "COc1ccccc1NC(=O)N1C[C@H]2[C@@H](c3ccccc31)[C@H](CO)N2Cc1ccc2c(c1)OCO2", "growth activity, negative = inhibition": "-2.67% (inactive)"}
{"compound": "O=C(NC1CCCC1)N1CC(=O)N2[C@H](C1)[C@H](c1ccc(/C=C/c3ccccc3)cc1)[C@@H]2CO", "growth activity, negative = inhibition": "-1.1% (inactive)"}
{"compound": "CN(C)C(=O)C[C@@H]1CC[C@H]2[C@@H](COC[C@H](O)CN2S(=O)(=O)c2ccccc2)O1", "growth activity, negative = inhibition": "0.743% (inactive) and 2.09% (inactive)"}
{"compound": "O=C(NC1Cc2ccccc2C1)[C@@H]1[C@@H](CO)[C@@H]2Cn3c(ccc(C4=CCCC4)c3=O)[C@H]1N2CC1CC1", "growth activity, negative = inhibition": "-0.745% (inactive)"}
{"compound": "COc1ccccc1CN1CC[C@@H]2[C@@H](CO)Nc3ccc(C#Cc4ccccc4)cc3[C@@H]21", "growth activity, negative = inhibition": "-94.5% (active)"}
{"compound": "C[C@H]1CN([C@@H](C)CO)C(=O)c2cc(C#CC3CCCCC3)cnc2O[C@@H]1CN(C)C(=O)Cc1ccccn1", "growth activity, negative = inhibition": "-14% (inactive)"}
{"compound": "C[C@H](O)C#Cc1cnc2c(c1)C(=O)N([C@H](C)CO)C[C@@H](C)[C@@H](CN(C)C(=O)Nc1ccc(C(F)(F)F)cc1)O2", "growth activity, negative = inhibition": "4.02% (inactive)"}
{"compound": "O=C(c1cccc(F)c1)N1CC[C@@H]2[C@H](CO)Nc3ccc(-c4ccccc4)cc3[C@@H]21", "growth activity, negative = inhibition": "6.91% (inactive)"}
{"compound": "COC(=O)[C@@H]1[C@@H](CO)[C@@H]2Cn3c(ccc(-c4ccc(OC)cc4)c3=O)[C@@H]2N1S(C)(=O)=O", "growth activity, negative = inhibition": "-4.77% (inactive)"}
{"compound": "COc1ccc(CN(C)C[C@@H]2OCCCC[C@@H](C)Oc3ccc(NC(=O)Nc4ccc(C(F)(F)F)cc4)cc3C(=O)N([C@H](C)CO)C[C@H]2C)cc1", "growth activity, negative = inhibition": "-85.2% (active)"}
{"compound": "CC=Cc1ccc2n(c1=O)C[C@H]1[C@H](CO)[C@@H](C(=O)NCCc3cn(C)cn3)[C@@H]2N1C(=O)CC", "note": "(mixture of isomers)", "growth activity, negative = inhibition": "1.45% (inactive)"}
{"compound": "COc1cccc(NC(=O)C[C@@H]2CC[C@H]3[C@@H](COc4ccc(NC(=O)C5CCC5)cc4C(=O)N3C)O2)c1", "growth activity, negative = inhibition": "-1.63% (inactive)"}
{"compound": "O=C(N[C@H]1CC[C@H](CCNS(=O)(=O)c2ccc(F)cc2)O[C@H]1CO)c1cccc(F)c1", "growth activity, negative = inhibition": "-5.13% (inactive)"}
{"compound": "O=C(c1ccncc1)N1C[C@H]2[C@@H](c3ccccc31)[C@H](CO)N2Cc1ccc(F)cc1", "growth activity, negative = inhibition": "-10.6% (inactive)"}
{"compound": "CN1C(=O)c2cc(NC(=O)c3cnccn3)ccc2OC[C@H]2O[C@@H](CC(=O)NCC3CCCCC3)CC[C@@H]21", "growth activity, negative = inhibition": "0.457% (inactive)"}
{"compound": "COc1ccc2c3c(n(C)c2c1)[C@@H](CO)N(C(=O)CN1CCOCC1)CC31CCN(Cc2ccncc2)CC1", "growth activity, negative = inhibition": "-2.85% (inactive)"}
{"compound": "CO[C@@H]1CN(C)C(=O)c2ccc(NS(=O)(=O)c3ccc(Cl)cc3)cc2OC[C@@H](C)N(C)C[C@@H]1C", "growth activity, negative = inhibition": "-1.74% (inactive)"}
{"compound": "CN(C)CC#Cc1ccc([C@H]2[C@H]3CN(C(=O)c4cccc(F)c4)CC(=O)N3[C@H]2CO)cc1", "growth activity, negative = inhibition": "2.12% (inactive)"}
{"compound": "O=C(C[C@H]1CC[C@H]2[C@@H](COC[C@H](O)CN2C(=O)Nc2ccc(Cl)cc2)O1)NCC1CC1", "growth activity, negative = inhibition": "7.11% (inactive)"}
{"compound": "C[C@H](O)C#Cc1ccc2c(c1)O[C@@H](CN(C)C(=O)C1CCCCC1)[C@H](C)CN([C@@H](C)CO)S2(=O)=O", "growth activity, negative = inhibition": "-2.82% (inactive)"}
{"compound": "COc1ccc(S(=O)(=O)N(C)C[C@@H]2OCCCC[C@H](C)Oc3ccc(NC(=O)Nc4ccccc4)cc3C(=O)N([C@H](C)CO)C[C@H]2C)cc1", "growth activity, negative = inhibition": "-1.33% (inactive)"}
